In ChEMBL document CHEMBL1961873, “Compounds: GSK PKIS; Assays: Nanosyn kinase panel” (2012):

Experiments:
[1] = biological target: T1, Serine/threonine-protein kinase Nek9 (Homo sapiens) (UniProt Q8TD19); conditions: at 1 µM;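 further: each value is a mean percent inhibition of NEK9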
T1 sequence (whole entry): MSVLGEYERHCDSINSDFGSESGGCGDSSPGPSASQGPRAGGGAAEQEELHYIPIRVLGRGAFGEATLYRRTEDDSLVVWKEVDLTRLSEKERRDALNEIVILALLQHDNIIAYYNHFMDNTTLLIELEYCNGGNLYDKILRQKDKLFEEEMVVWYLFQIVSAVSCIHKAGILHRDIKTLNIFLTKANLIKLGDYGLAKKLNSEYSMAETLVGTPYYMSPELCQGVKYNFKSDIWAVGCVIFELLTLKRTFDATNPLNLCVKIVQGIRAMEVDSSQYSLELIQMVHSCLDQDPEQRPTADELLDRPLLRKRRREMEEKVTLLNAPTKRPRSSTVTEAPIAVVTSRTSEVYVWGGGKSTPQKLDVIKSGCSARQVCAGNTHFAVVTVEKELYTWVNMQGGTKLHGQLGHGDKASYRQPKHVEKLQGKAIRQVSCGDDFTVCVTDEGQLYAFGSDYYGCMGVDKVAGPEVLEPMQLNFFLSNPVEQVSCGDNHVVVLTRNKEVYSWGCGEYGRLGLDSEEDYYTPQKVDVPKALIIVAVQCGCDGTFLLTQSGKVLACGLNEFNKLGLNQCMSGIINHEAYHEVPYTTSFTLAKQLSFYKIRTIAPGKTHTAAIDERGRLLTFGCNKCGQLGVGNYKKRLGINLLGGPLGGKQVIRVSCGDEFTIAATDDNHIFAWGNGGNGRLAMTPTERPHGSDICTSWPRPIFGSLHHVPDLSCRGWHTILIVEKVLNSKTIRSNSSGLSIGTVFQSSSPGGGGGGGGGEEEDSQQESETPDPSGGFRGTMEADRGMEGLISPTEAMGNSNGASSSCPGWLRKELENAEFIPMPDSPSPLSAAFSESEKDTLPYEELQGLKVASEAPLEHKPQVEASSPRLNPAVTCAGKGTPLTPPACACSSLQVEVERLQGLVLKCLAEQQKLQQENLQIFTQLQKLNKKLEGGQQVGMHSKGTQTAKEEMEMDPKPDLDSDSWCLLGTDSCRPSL

[2] = biological target: Serine/threonine-protein kinase PLK1 (Homo sapiens) (UniProt P53350); conditions: at 0.1 µM
[3] = biological target: Serine/threonine-protein kinase PLK1 (Homo sapiens) (UniProt P53350); conditions: at 1 µM
[4] = biological target: T2, Dual specificity protein kinase TTK (Homo sapiens) (UniProt P33981); conditions: at 0.1 µM
T2 sequence (whole entry): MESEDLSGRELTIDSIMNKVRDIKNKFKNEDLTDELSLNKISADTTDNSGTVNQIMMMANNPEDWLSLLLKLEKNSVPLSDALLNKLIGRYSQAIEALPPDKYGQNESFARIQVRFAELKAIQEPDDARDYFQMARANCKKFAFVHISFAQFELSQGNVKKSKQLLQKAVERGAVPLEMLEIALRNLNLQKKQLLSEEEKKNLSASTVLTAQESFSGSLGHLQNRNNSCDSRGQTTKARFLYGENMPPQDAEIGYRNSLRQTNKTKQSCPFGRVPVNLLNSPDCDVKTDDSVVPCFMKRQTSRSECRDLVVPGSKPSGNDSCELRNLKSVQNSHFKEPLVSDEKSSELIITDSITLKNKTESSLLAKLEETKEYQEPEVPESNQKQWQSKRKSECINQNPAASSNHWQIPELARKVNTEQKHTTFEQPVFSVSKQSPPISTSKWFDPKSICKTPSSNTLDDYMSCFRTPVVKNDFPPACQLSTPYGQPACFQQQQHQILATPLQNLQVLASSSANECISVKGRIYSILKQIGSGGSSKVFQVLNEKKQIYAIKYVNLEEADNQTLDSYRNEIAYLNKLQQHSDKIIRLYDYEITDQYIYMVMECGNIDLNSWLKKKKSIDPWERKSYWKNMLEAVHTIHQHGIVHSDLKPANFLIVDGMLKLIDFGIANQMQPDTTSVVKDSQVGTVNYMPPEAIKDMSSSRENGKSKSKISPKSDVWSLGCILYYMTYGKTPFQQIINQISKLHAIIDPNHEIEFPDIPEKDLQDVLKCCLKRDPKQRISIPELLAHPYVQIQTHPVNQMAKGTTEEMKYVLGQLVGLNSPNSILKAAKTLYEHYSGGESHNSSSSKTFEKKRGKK

[5] = tested on: T3, Receptor-type tyrosine-protein kinase FLT3 (Homo sapiens), P36888 [D835Y]; conditions: at 1 µM
T3 sequence (whole entry): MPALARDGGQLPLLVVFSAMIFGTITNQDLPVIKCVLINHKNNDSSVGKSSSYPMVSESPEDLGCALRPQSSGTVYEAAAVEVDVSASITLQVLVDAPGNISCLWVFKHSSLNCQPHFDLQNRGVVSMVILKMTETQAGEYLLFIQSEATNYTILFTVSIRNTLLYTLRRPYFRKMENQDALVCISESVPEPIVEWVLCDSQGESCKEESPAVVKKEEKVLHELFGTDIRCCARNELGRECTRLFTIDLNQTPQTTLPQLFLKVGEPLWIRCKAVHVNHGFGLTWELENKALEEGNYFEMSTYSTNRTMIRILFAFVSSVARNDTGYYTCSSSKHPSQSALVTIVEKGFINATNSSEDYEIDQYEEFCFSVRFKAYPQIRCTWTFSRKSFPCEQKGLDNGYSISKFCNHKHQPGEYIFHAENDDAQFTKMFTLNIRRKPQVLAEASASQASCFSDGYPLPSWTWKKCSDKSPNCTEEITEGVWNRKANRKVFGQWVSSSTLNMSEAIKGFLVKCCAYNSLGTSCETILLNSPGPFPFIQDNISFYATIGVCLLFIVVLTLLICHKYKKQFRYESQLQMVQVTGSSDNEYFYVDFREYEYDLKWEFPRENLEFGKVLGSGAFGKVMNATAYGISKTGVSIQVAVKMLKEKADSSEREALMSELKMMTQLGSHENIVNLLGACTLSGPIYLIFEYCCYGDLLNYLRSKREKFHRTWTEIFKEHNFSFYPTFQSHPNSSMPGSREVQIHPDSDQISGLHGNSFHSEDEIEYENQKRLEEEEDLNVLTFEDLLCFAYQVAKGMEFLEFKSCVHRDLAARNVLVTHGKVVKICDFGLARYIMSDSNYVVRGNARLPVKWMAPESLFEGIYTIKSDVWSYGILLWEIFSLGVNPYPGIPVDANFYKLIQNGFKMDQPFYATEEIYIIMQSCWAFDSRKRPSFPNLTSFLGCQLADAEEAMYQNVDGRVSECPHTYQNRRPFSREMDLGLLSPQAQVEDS

[6] = biological target: Vascular endothelial growth factor receptor 3 (Homo sapiens) (UniProt P35916); conditions: at 0.1 µM
[7] = biological target: Vascular endothelial growth factor receptor 3 (Homo sapiens) (UniProt P35916); conditions: at 1 µM
[8] = biological target: Macrophage colony-stimulating factor 1 receptor (Homo sapiens) (UniProt P07333); conditions: at 0.1 µM
[9] = biological target: Macrophage colony-stimulating factor 1 receptor (Homo sapiens) (UniProt P07333); conditions: at 1 µM
[10] = biological target: Tyrosine-protein kinase Fyn (Homo sapiens) (UniProt P06241); conditions: at 0.1 µM
[11] = biological target: Tyrosine-protein kinase Fyn (Homo sapiens) (UniProt P06241); conditions: at 1 µM
[12] = biological target: Tyrosine-protein kinase HCK (Homo sapiens) (UniProt P08631); conditions: at 0.1 µM
[13] = biological target: Tyrosine-protein kinase HCK (Homo sapiens) (UniProt P08631); conditions: at 1 µM
[14] = biological target: Insulin-like growth factor 1 receptor (Homo sapiens) (UniProt P08069); conditions: at 0.1 µM
[15] = biological target: Insulin-like growth factor 1 receptor (Homo sapiens) (UniProt P08069); conditions: at 1 µM
[16] = biological target: Insulin receptor (Homo sapiens) (UniProt P06213); conditions: at 0.1 µM
[17] = biological target: Insulin receptor (Homo sapiens) (UniProt P06213); conditions: at 1 µM
[18] = biological target: Insulin receptor-related protein (Homo sapiens) (UniProt P14616); conditions: at 0.1 µM
[19] = biological target: Insulin receptor-related protein (Homo sapiens) (UniProt P14616); conditions: at 1 µM
[20] = biological target: T4, Tyrosine-protein kinase ITK/TSK (Homo sapiens) (UniProt Q08881); conditions: at 0.1 µM;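 further: mean percent inhibition of ITK from the GSK PKIS screen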
T4 sequence (whole entry): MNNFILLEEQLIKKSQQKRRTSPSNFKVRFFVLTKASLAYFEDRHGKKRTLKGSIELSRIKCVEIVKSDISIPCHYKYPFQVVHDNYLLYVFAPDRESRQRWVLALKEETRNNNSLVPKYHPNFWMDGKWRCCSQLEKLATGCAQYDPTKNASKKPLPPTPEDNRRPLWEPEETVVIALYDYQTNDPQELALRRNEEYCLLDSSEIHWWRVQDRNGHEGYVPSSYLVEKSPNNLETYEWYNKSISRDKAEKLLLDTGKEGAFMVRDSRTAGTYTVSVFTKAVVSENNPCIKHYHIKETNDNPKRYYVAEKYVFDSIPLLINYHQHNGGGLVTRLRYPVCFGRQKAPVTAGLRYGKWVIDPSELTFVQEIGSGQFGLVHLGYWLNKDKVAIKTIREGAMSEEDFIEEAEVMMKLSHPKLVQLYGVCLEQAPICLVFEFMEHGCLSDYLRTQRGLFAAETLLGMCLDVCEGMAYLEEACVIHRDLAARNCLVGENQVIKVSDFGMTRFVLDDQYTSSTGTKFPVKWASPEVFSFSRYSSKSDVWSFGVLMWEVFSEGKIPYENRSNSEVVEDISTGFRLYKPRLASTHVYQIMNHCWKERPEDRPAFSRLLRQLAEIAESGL

Chain of Vascular endothelial growth factor receptor 3 (Homo sapiens) (P35916 whole entry): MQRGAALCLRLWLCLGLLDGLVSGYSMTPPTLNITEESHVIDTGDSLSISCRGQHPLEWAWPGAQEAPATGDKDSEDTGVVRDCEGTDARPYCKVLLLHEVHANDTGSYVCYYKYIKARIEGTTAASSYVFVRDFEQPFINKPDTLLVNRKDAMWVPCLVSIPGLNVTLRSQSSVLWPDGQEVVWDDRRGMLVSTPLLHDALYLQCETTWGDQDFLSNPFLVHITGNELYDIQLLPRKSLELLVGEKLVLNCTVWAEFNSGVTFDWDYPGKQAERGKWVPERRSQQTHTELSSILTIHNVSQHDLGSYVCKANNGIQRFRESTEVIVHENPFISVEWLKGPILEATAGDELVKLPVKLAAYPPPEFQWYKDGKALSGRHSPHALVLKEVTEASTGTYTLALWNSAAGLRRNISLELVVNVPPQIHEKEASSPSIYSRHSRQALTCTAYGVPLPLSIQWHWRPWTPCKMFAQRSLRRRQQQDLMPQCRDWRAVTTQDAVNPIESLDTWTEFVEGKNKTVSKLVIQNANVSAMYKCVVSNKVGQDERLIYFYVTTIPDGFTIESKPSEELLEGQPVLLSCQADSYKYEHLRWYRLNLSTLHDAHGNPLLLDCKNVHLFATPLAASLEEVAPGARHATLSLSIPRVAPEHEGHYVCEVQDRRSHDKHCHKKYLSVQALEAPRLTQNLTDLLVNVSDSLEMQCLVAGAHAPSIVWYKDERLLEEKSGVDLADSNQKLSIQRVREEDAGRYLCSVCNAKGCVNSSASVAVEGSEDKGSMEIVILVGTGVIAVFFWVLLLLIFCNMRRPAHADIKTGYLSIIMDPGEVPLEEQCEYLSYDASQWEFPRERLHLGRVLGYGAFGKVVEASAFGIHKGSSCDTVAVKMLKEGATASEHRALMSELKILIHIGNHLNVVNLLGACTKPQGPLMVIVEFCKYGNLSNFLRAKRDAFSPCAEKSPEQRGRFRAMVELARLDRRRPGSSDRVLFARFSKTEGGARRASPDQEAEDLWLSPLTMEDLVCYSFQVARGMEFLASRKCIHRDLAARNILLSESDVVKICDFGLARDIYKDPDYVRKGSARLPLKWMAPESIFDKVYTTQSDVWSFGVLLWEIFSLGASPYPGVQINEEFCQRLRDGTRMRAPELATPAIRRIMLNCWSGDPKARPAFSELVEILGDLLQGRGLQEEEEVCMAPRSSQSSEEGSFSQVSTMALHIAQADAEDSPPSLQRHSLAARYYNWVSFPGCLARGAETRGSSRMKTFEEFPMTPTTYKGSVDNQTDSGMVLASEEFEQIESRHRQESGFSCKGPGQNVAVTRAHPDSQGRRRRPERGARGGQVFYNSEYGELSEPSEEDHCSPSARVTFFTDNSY
Chain of Tyrosine-protein kinase Fyn (Homo sapiens) (P06241 2-537 limits assumed): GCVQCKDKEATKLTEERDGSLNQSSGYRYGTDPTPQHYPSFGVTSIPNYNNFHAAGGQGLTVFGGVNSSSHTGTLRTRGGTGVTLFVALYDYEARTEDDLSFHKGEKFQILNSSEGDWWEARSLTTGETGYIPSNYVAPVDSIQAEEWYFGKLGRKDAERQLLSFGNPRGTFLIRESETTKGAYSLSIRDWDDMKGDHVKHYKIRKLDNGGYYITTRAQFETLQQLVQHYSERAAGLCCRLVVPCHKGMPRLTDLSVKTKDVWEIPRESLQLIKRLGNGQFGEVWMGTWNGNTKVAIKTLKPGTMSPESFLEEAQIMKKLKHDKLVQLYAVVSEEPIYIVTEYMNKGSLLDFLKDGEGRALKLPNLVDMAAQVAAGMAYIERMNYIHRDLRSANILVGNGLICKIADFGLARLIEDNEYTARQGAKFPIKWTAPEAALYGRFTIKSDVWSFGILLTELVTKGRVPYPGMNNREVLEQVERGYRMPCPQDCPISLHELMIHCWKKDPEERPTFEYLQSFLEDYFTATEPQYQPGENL
Chain of Insulin receptor (Homo sapiens) (P06213 28-758 limits assumed): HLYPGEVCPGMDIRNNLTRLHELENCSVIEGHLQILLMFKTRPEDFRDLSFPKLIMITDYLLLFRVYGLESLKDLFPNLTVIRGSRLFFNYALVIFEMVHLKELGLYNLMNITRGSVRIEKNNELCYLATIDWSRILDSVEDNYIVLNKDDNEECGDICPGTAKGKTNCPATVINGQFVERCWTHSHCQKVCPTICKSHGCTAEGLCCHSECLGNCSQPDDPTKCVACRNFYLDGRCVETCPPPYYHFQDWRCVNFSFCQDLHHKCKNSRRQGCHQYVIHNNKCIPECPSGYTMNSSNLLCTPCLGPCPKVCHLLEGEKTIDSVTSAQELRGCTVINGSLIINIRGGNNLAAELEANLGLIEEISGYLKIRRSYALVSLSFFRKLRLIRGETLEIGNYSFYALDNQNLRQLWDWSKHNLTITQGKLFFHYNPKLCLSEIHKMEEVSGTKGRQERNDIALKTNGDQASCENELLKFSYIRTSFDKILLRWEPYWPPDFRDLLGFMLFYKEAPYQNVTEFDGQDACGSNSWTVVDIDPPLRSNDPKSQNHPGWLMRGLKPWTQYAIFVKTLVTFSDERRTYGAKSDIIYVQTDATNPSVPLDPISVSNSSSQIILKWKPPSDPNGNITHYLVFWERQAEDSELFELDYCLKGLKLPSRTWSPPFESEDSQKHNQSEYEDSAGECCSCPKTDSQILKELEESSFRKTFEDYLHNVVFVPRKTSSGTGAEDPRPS
Chain of Insulin receptor (Homo sapiens) (P06213 763-1382 limits assumed): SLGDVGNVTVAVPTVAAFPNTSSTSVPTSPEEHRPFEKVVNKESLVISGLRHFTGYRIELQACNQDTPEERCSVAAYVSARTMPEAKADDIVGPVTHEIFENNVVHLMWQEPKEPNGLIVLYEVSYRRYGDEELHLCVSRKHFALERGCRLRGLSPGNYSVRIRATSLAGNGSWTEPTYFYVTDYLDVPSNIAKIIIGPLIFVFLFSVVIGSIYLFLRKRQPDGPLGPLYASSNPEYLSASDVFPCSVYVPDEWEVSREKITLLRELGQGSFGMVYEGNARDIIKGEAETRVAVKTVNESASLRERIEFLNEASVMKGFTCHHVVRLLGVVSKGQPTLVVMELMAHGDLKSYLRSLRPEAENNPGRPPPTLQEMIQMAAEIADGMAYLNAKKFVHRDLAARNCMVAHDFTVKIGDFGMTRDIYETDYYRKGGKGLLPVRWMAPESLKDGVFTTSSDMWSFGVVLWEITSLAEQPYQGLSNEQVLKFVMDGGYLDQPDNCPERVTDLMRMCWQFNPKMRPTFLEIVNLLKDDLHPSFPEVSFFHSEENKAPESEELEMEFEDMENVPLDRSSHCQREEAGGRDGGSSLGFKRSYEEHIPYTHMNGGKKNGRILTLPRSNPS
Chain of Tyrosine-protein kinase HCK (Homo sapiens) (P08631 2-526 limits assumed): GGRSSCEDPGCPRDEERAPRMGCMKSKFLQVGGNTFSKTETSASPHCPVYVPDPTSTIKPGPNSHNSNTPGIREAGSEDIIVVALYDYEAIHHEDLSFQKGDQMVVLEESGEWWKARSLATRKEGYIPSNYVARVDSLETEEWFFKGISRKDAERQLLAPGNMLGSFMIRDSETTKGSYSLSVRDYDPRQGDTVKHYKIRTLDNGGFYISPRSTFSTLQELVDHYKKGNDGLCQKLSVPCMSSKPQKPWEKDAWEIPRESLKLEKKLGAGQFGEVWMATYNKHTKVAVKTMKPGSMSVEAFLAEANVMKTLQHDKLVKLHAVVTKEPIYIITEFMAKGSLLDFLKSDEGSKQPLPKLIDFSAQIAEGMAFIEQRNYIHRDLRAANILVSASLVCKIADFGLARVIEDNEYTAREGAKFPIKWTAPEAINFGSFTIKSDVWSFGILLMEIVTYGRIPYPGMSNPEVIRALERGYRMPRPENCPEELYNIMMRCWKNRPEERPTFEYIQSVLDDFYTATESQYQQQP
Chain of Macrophage colony-stimulating factor 1 receptor (Homo sapiens) (P07333 whole entry): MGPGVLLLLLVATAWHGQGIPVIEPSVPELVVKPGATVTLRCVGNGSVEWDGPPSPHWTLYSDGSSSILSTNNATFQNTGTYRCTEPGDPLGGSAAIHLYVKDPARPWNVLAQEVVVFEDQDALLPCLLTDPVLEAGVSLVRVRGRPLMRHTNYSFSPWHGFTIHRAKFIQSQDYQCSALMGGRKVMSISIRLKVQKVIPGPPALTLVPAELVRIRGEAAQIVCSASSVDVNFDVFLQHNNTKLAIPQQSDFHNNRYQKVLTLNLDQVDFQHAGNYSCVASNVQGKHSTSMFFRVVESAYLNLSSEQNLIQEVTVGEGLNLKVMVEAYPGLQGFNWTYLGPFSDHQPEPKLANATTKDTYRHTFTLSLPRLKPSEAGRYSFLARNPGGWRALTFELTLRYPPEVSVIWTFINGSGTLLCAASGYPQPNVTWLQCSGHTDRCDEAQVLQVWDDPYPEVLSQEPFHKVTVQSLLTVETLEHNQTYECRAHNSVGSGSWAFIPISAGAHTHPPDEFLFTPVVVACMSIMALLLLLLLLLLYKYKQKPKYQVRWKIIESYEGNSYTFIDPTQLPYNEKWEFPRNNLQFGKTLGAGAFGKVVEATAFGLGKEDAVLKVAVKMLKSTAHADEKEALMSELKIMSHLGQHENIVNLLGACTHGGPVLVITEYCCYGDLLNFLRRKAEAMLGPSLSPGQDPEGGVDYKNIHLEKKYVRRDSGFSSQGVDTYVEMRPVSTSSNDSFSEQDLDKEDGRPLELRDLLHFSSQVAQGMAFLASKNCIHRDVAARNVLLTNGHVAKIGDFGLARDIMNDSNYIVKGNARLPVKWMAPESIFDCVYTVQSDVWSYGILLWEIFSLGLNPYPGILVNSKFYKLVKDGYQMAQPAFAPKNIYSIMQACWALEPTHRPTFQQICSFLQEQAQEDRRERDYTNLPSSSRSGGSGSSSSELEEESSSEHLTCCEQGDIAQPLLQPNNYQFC

| Compound | inhibition [1] | inhibition [2] | inhibition [3] | inhibition [4] | inhibition [5] | inhibition [6] | inhibition [7] | inhibition [8] | inhibition [9] | inhibition [10] | inhibition [11] | inhibition [12] | inhibition [13] | inhibition [14] | inhibition [15] | inhibition [16] | inhibition [17] | inhibition [18] | inhibition [19] | inhibition [20] |
| --- | --- | --- | --- | --- | --- | --- | --- | --- | --- | --- | --- | --- | --- | --- | --- | --- | --- | --- | --- | --- |
| O=C(Nc1n[nH]c2nc(-c3ccco3)ccc12)C1CC1 | -0.33% | 1.81% | 0.82% | 1.09% | 3.83% | -1.89% | 2.09% | -1.01% | 2.62% | 1.1% | 1.67% | 3.22% | 7.96% | 1.21% | 2.33% | -3.11% | 0.45% | 1.25% | 0.79% | 1.08% |
| COc1ccc2cc(-c3c(-c4ccncc4)nc(-c4ccc(S(C)(=O)=O)cc4C)n3C)ccc2c1 | 18.2% | 4.66% | 4.49% | 11.5% | -2.55% | 4.4% | 10.1% | 0.81% | -1.08% | 1.95% | 7.37% | 5.89% | 13.1% | 4.23% | 3.79% | 7.46% | 5.18% | 2.39% | 2.25% | 1.82% |
| CCN(CC)Cc1ccc(Nc2nccc(-c3cnn4ncccc34)n2)cc1 | 13.7% | 5.43% | 8.15% | 12.4% | 17.1% | -5.53% | 0.13% | 29.6% | 68.9% | -1.69% | 5.04% | 4.93% | 13.5% | 3.11% | 54.6% | 21.9% | 73.2% | 2.45% | 7.36% | -3.08% |
| NS(=O)(=O)c1ccc(N/N=C2\C(=O)Nc3ccc(C(=O)NCCCn4ccnc4)cc32)cc1 | 19% | 6.29% | 4.25% | 37.3% | 32.9% | 4.15% | 26.7% | 2.86% | 6.33% | 2.07% | 19.2% | 5.3% | 17.8% | 2.13% | 3.17% | 6.3% | 6.66% | 2.1% | 3.71% | 1.19% |
| CCc1ccc(Oc2nccc(-c3c(-c4ccc(F)cc4)ncn3C3CCNCC3)n2)cc1 | -3% | 4.18% | 6.93% | 5.58% | 7.51% | 6.35% | 4.74% | 1.36% | 6.16% | 1.83% | 7.59% | 4.84% | 8.91% | 5.24% | 3.51% | 5.54% | 3.85% | 2.18% | 3.43% | 2.08% |
| Fc1ccc(-c2ncn(CCCN3CCOCC3)c2-c2ccncc2)cc1 | 3.15% | -0.58% | -0.73% | 5.04% | 0.03% | 0.07% | 0.05% | 0.18% | 1.37% | -0.55% | -2.27% | -1.42% | 2.38% | 2.24% | -1.55% | -0.34% | 0.12% | -0.04% | 0.12% | 0.83% |
